From PubChem BioAssay AID1259415 (National Center for Advancing Translational Sciences (NCATS), 2018)
Where “and” joins values, the source holds several entries; their conditions need not be identical. Equal entries are not always repeated. In all, about 410,000 compounds went through this assay and about 18,000 (4.4%) were called active. Another 7% or so got no clear call; they are omitted. Cut-off read from the data, not from the text of the source: active = activity change below about -60%; inconclusive = no clear call, values can overlap the other calls; inactive = above about -39%. The full list was thinned out, with actives kept by preference.
% is set by controls: 0 for no effect and ±100 for the full control effect.

Test: qHTS Assay for inhibitors of the human cytomegalovirus (HCMV)
Details: HFF cells, HCMV-luciferase reporter, 72 h; at 57.5 µM; hits give low values
How it was run: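 Screen run at 2 compound doses on HFFs infected with reporter HCMV, MOI 1 PFU/cell. Luciferase activity from cell lysates at 72 h post infection gave inhibition relative to buffer-only and Salinomycin wells.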
With `O=S(=O)(c1ccc(Cl)cc1)c1nnn2c1nc(NC1CCCC1)c1sccc12` the activity change, negative = inhibition was 21.2% (inactive). In the case of `CCCS(=O)(=O)N1CCC(n2c(C(F)(F)F)nc3cccnc32)CC1`, the activity change, negative = inhibition is reported as -21.7% (inactive). With `CCN(CC)S(=O)(=O)c1ccc(C(=O)N=c2sc3cccc(OC)c3n2C)cc1` the activity change, negative = inhibition was -2.8% (inactive). For `CC(C)c1ccc(-c2noc(C3CCCN(S(C)(=O)=O)C3)n2)cc1` (stereo not given), the activity change, negative = inhibition was -15.2% (inactive). In the case of `S=C(Nc1ccc(Br)cc1Cl)NC1CCN(Cc2ccccc2)CC1`, the activity change, negative = inhibition is reported as -84.5% (active). In the case of `COc1cc(-c2nnn(CC(=O)NCc3ccccc3)n2)cc(OC)c1OC`, the activity change, negative = inhibition is reported as 5.2% (inactive) and 12.4% (inactive). For `COc1ccc(Cn2ccc3nc(C)c(C(=O)Nc4ccc(C)c(F)c4)cc3c2=O)cc1`, the activity change, negative = inhibition was 0.318% (inactive). With `O=C(c1ccc2c(c1)N(Cc1ccccc1)C(=O)c1ccccc1S2(=O)=O)N1CCCC1` the activity change, negative = inhibition was -21.3% (inactive). In the case of `COc1cccc(-n2ccn(CC(=O)NCc3ccc(C)cc3)c(=O)c2=O)c1`, the activity change, negative = inhibition is reported as -17.1% (inactive). In the case of `CCCn1c(=N)c(C(=O)NCc2ccccc2)cc2c(=O)n3cccc(C)c3nc21`, the activity change, negative = inhibition is reported as -7.61% (inactive). With `Cc1cc(C)c(C#N)c(Nc2cccc(Br)c2)n1` the activity change, negative = inhibition was 34% (inactive). With `CCc1cccc(C)c1Nc1c(-c2ccc(N(C)C)cc2)nc2ncccn12` the activity change, negative = inhibition was -14.5% (inactive). With `CC(C)(C)c1ccc(Oc2ccc(N)cc2)cc1` the activity change, negative = inhibition was -86.3% (active). For `Cn1cc(-c2ccccc2)cc(C#N)c1=O`, the activity change, negative = inhibition was -1.91% (inactive). In the case of `Cn1nnnc1SCCCNCc1cccc(OCc2ccc(Cl)cc2)c1`, the activity change, negative = inhibition is reported as 12.4% (inactive). In the case of `CCOCCN(C=O)c1cccc(OC)c1`, the activity change, negative = inhibition is reported as 18% (inactive). For `COc1ccccc1CCNS(=O)(=O)c1cn(C)nc1C`, the activity change, negative = inhibition was -2.46% (inactive). In the case of `COc1cc(OC)c(N(C)C(=O)c2cc3c(=O)oc4ccccc4c3s2)cc1Cl`, the activity change, negative = inhibition is reported as -8.12% (inactive). With `O=C(CSc1n[nH]c(-c2ccccc2)n1)N1CCCCC1` the activity change, negative = inhibition was 61.5% (inactive). In the case of `Cc1ccc2nc(-c3ccccc3)c(CC3CCCCC3)n2c1`, the activity change, negative = inhibition is reported as 43.3% (inactive). With `COc1cccc(CNCCSc2nnnn2C)c1OCc1ccccc1Cl` the activity change, negative = inhibition was -75.4% (active). For `CCOC(=O)N1CCN(C(=O)C2CCN(S(C)(=O)=O)CC2)CC1`, the activity change, negative = inhibition was -16.6% (inactive). In the case of `COc1ccc(S(=O)(=O)N2CCN(CC(=O)N3CCOCC3)CC2)cc1OC`, the activity change, negative = inhibition is reported as 4.11% (inactive). With `CCn1c(CSc2nc(C)cc(C)n2)nnc1SCC(N)=O` the activity change, negative = inhibition was -18.8% (inactive). For `O=C(C[C@H]1C(=O)N(c2ccc(F)c(F)c2)C[C@@H]1Cc1ccccc1)Nc1ccccc1`, the activity change, negative = inhibition was -93.1% (active). For `CCCNC(=S)N1CCC(NC(=O)C23CC4CC(CC(C4)C2)C3)CC1`, the activity change, negative = inhibition was 20% (inactive). In the case of `CCCN(CC(=O)Nc1ccccc1C)C(=O)c1cc(=O)[nH]c2ccccc12`, the activity change, negative = inhibition is reported as 42.9% (inactive). For `CCc1cc(-c2nnn(CCC3COCCO3)c2CC)ccc1-c1cn(Cc2ccc3ccccc3c2)nn1` (stereo not given), the activity change, negative = inhibition was -80.6% (active). For `CC(C)(CNC(=O)c1ccc(Cl)c(S(=O)(=O)N2CCc3ccccc3C2)c1)N1CCOCC1`, the activity change, negative = inhibition was -77.7% (active). In the case of `O=C1[C@@H]2C(Cc3ccc(O)cc3)NC3(C(=O)Nc4ccc(F)cc43)[C@@H]2C(=O)N1c1ccc(F)cc1` (stereo not given in full), the activity change, negative = inhibition is reported as 5.54% (inactive). With `CCCS(=O)(=O)N1CCN=C1SCc1cccc(F)c1` the activity change, negative = inhibition was -70.6% (active). In the case of `Cc1ccc(-c2csc(NC3OC(=O)c4ccccc43)n2)cc1` (stereo not given), the activity change, negative = inhibition is reported as 0% (active). With `NC1=CC(=O)C(=O)c2cccnc21` the activity change, negative = inhibition was -78.2% (active). In the case of `NS(=O)(=O)c1ccc(N=Nc2c(O)[nH]c3ccc(Br)cc23)cc1`, the activity change, negative = inhibition is reported as -60.1% (active). In the case of `O=C(COc1ccccc1)N1CCN=C1SCc1cccc(F)c1`, the activity change, negative = inhibition is reported as -11.8% (inactive). With `CCOC(=O)C1=NOC(Cn2cc(C(C)=O)c(=O)[nH]c2=O)C1` (stereo not given) the activity change, negative = inhibition was 10% (inactive). With `C=C(C)CNC(=S)N/N=C/c1ccccc1OCC(=O)O` the activity change, negative = inhibition was -63.4% (active). With `COc1ccc(CCNC(=O)c2cc(=O)c3c(C)cc(C)cc3o2)cc1OC` the activity change, negative = inhibition was -6.54% (inactive). With `CC1CCCCC1NC(=O)COC(=O)Cc1ccc(Cl)cc1` (stereo not given) the activity change, negative = inhibition was 26.8% (inactive). With `CCCOc1ccc(Cc2c(O)nc(SC)[nH]c2=O)cc1C` the activity change, negative = inhibition was 15.7% (inactive). In the case of `Cc1cc(C)n2nc(CNS(=O)(=O)c3c(F)c(F)c(F)c(F)c3F)nc2n1`, the activity change, negative = inhibition is reported as 0% (inactive). In the case of `CCOC(=O)C1(Cc2cccc(OC)c2)CCN(C(C)CC(C)(C)O)CC1` (stereo not given), the activity change, negative = inhibition is reported as 14% (inactive). In the case of `COc1ccccc1NC(=O)Cn1cnc2ccc(S(=O)(=O)N3CCC(C)CC3)cc2c1=O`, the activity change, negative = inhibition is reported as -5.25% (inactive). With `Cc1ccc(-c2cc(-c3coc4ccccc4c3=O)c3c(n2)-c2cc(Cl)ccc2OC3)cc1` the activity change, negative = inhibition was 21.6% (inactive). In the case of `O=C1/C(=C/c2cccs2)CCC1C1CCCC1` (stereo not given), the activity change, negative = inhibition is reported as -34.7% (inactive). In the case of `CCC(C)(O)C(=O)OC1C(=O)OC2CC3C(C)=CC(=O)C(O)C3(C)C3C4(O)OCC23C1C(C)C4O` (stereo not given), the activity change, negative = inhibition is reported as -96.7% (active). For `CC1CCCN(Cc2c(O)ccc3c(=O)c(Oc4ccc(C(C)(C)C)cc4)c(C(F)(F)F)oc23)C1` (stereo not given), the activity change, negative = inhibition was -38.5% (inactive). In the case of `N#C/C(=C\c1ccccc1F)c1nc2ccccc2c(=O)[nH]1`, the activity change, negative = inhibition is reported as -22.3% (inactive). With `CC1(C)CC(=O)c2cc(OCC(=O)NCC3CCCO3)ccc2O1` (stereo not given) the activity change, negative = inhibition was 55.1% (inactive). With `Cc1no[n+]([O-])c1COc1ccccc1/C=C1\NC(=S)NC1=O` the activity change, negative = inhibition was -83.4% (active). For `Cc1c(C(=O)NCc2ccccc2Br)oc2ccc3c(c12)C(=O)CC(C)(C)O3`, the activity change, negative = inhibition was -2.86% (inactive). With `COc1ccc(CCNC(=O)CC2SC(=Nc3cc(C)cc(C)c3)NC2=O)cc1OC` (stereo not given) the activity change, negative = inhibition was 37.9% (inactive). In the case of `CCc1nn(CC(=O)Nc2cc(C)cc(C)c2)c(=O)c2cc3sccc3n12`, the activity change, negative = inhibition is reported as -8.76% (inactive). In the case of `COC(=O)[C@@]1(Cc2ccc(OC)cc2)[C@H]2c3cc(C(=O)N4CCCC4)n(Cc4ccc(OC(F)(F)F)cc4)c3C[C@H]2CN1C(=O)c1ccccc1`, the activity change, negative = inhibition is reported as -18.9% (inactive). In the case of `COc1ccc(S(=O)(=O)NCC(c2ccc(N(C)C)cc2)N2CCCC2)cc1` (stereo not given), the activity change, negative = inhibition is reported as -4.35% (inactive).
